# In publication PMC13494018:
# Unmarked numbers belong to inactive results. How the calls were made is not given here.
# Biological target: CD276, Q5ZPR3
# Sequence (Q5ZPR3 whole entry): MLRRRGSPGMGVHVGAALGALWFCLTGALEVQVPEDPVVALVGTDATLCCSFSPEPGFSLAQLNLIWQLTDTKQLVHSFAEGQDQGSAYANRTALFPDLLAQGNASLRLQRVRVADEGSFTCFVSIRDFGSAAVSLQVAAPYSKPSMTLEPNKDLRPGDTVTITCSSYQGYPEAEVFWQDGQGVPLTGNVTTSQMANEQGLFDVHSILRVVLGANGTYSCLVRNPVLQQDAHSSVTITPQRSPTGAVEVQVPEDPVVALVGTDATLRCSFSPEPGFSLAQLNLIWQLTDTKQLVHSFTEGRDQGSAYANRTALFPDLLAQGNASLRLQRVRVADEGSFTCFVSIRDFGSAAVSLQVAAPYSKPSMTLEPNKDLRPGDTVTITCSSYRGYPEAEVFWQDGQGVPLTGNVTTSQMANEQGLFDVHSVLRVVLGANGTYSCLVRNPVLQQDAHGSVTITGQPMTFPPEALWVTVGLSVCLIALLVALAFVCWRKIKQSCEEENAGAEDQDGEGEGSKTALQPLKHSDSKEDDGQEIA
row,Binder,binding in a display sort
1,design_618_d4ffd631-0ea2-432e-ba0f-bd3d6297b2a0_140_dldesign_0_cycle1_af2pred (protein) NEDLTKAGEKVVETQRTASEAARTSGDPAVAAEMNAIANAAIKALQAGVATGDYKTALETTEKLLKEAKAKLKEVK,not found
2,design_617_b3fadc1d-0db4-4da8-8433-818493aa2ab2_2347_dldesign_0_cycle1_af2pred (protein) AAAEQAAREALQGRALEKMKEYVDKLVALAKETGSEAALEAAQQVASLFTQAIIAAQQDLAAGRAALAQGEALAKAAIAALE,not found
3,design_617_b3fadc1d-0db4-4da8-8433-818493aa2ab2_1686_dldesign_0_cycle1_af2pred (protein) MEEYLEEAKRFAESVIELSKLLLEGAPYNPALSAASLAALRKQAKARAEEAAKIDPEAAEALEKAAKTAEEAEKKAKALAA,not found
4,design_617_b3fadc1d-0db4-4da8-8433-818493aa2ab2_2293_dldesign_0_cycle1_af2pred (protein) AEEALKLLKEAKKKAEEALKLAEKGGDPEEIKALVNEALSLATKGSAQAVKHPEIAPLGNAVLGYAVDVAERVEELLKERE,not found
5,design_617_b3fadc1d-0db4-4da8-8433-818493aa2ab2_1993_dldesign_0_cycle1_af2pred (protein) PSVEEIGQALLDNLKKTLEEAVKASLEEAKGYAAQAAALYIGAHGASPEYGKQAEEIVKKAIKELEKKDPEKAKILKEAIEKAEALL,not found
6,design_617_b3fadc1d-0db4-4da8-8433-818493aa2ab2_2360_dldesign_0_cycle1_af2pred (protein) AAAQAQAQQIVDQTRAAVEEARAMAEDGATAAAAAERAAAVARQASAAIPQALAASPQIAGQLAQVALDATRVEAEARRNAA,not found
7,design_618_d4ffd631-0ea2-432e-ba0f-bd3d6297b2a0_110_dldesign_0_cycle1_af2pred (protein) AGAAAAEEIRALVDKAIADPATAPEYTARAAEIARAADPRLAGVGQAILAAAERLAAGSPEEAARHAAQMRELTDVVVATLLG,not found
8,design_617_b3fadc1d-0db4-4da8-8433-818493aa2ab2_2043_dldesign_0_cycle1_af2pred (protein) DLVEKYREEALAEAEKLVKEGVSPEEAAEILMEKAREYFAQAAKASPEVAVKLIAKAEGYALAAKEIRERL,not found
9,design_618_d4ffd631-0ea2-432e-ba0f-bd3d6297b2a0_170_dldesign_0_cycle1_af2pred (protein) AAAAAAADAEAAALAKGFVEEAKKKIEALLKAGAPEEELLAEASRVAAKAIRTFAALGWNGSHAVAAVKAITEEAKKAIEKLRA,not found
10,design_618_d4ffd631-0ea2-432e-ba0f-bd3d6297b2a0_93_dldesign_0_cycle1_af2pred (protein) MEEVKALIARAAELLAAAAADPSTAGEKVTEAIRLLAEAAALDPSIAPLANEAMALATRGLVTGPEGLAAAEEATKAVLEAV,not found
11,design_617_b3fadc1d-0db4-4da8-8433-818493aa2ab2_2366_dldesign_0_cycle1_af2pred (protein) GLEKALKELKKVAEATAAAATAADPAMKPTADLLKKAAERAAAGDAETALANLNTILVLADSIAAVDPAAAKKLKEAAEKAIKIAR,not found
12,design_617_b3fadc1d-0db4-4da8-8433-818493aa2ab2_1785_dldesign_0_cycle1_af2pred (protein) EAEEYYKKGKEYSAKGDELYKAGKYEEAIKYYQKAANYYSKASILLTKAGGDQEKIDEANANLAKALENLEKASRALREAREKEEK,not found
13,design_617_b3fadc1d-0db4-4da8-8433-818493aa2ab2_1885_dldesign_0_cycle1_af2pred (protein) AEAAKKGEEAVKKAEEAKKKAEAAAAKLPASVADPVKAAADALVASAKAHAEAGNTESAEATAEVLAGMAEGTKARADALAA,not found
14,design_617_b3fadc1d-0db4-4da8-8433-818493aa2ab2_1940_dldesign_0_cycle1_af2pred (protein) MEEYRARAEELLEKAKKAAEGENGVGDVGELAVEMAKLAAEAEKASPEAGAYARAALVEISQLAIEAAKRKAA,not found
15,design_618_d4ffd631-0ea2-432e-ba0f-bd3d6297b2a0_165_dldesign_0_cycle1_af2pred (protein) AAAAAKVAVAAAKSMIKQAKKFLEEGEKSGDLKLVESAKKLAEQAKNLAKFAIANPATKEEGEKLEKEAEEVKKKAEEAEKKIK,not found
16,design_618_d4ffd631-0ea2-432e-ba0f-bd3d6297b2a0_220_dldesign_0_cycle1_af2pred (protein) DKEEAVKLAEEGAEVALKLADKRVGAVTAAAFRGLARSIRAAEDPEDIAKIAEVAKGMKAWAEAQLKATA,not found
17,design_617_b3fadc1d-0db4-4da8-8433-818493aa2ab2_1817_dldesign_0_cycle1_af2pred (protein) AEEERMRAAIREIAAAAAAEVEAWAKAHPAADQAEWFAALQAAGEKAAEAMAAIDPRYAPEARALAMALGAGAVQRVKA,not found
18,design_617_b3fadc1d-0db4-4da8-8433-818493aa2ab2_1728_dldesign_0_cycle1_af2pred (protein) GAALAARHGAAAARGALQGTVEEAAAQLANGLKIAAQLAPADGAAYRAAVLAVIAQASPERAAAILALAG,not found
19,design_617_b3fadc1d-0db4-4da8-8433-818493aa2ab2_2387_dldesign_0_cycle1_af2pred (protein) AAAAEGELLGKLIELARRASKLDPETANLILSGLGLYGVDPEAGVKKLLEAAELAKKAGHEELAKEIKELAEKLAAVSAA,not found
